Methyltransferases – Primary Screen for Target Class Profiling of Small Molecule Inhibitors of Methyltransferases; purified enzyme, MTase-Glo SAH luminescence; stronger effect = lower value; calls only at 40 µM; hit rate 3.9% among 25,000; call rule not given here
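Each enzyme was assayed with SAM and its substrate. SAH formation detected by MTase-Glo luminescence; single-point 40 uM screen[…].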
An asterisk follows results filed as active; i = inactive; + = active, no number; ! = not confirmed by another sample. This is one part of a sample in which hits are shown more often than they occur. % is set by controls: 0 for no effect and ±100 for the full control effect.

SMILES	Methyltransferases
CCCc1cc2c(N3CCN(C4=NCC(C)(C)S4)CC3)ncnc2s1	+
NC1(Cc2ccc(Cl)cc2)CCN(c2ncnc3[nH]ccc23)CC1	+
CC(C)N(CCC(=O)c1ccc2ccccc2c1)Cc1ccccc1	+!
C=C(C(=O)O)[C@@H]1CC[C@H](C)[C@@H]2CC(=O)C(C)=C2C1	+
O=C(Nc1ccncc1)c1cc([N+](=O)[O-])ccc1Cl	i
O=S(=O)(c1ccccc1)c1nnn2c1nc(NC1CCN(Cc3ccccc3)CC1)c1ccccc12	i
COC1C=C(C)C(O)(CO)C2(C)CCCC(C)(C)C12 (stereo not given)	+
CN1C(=O)Cc2cc(S(=O)(=O)NCCN3CCN(c4ccccc4F)CC3)ccc21	i
CCC(C)NC(=O)c1ccc2c(=O)n(Cc3ccccc3)c3nn(Cc4ccc(C)cc4)c(=O)n3c2c1 (stereo not given)	i
CCC1c2ccc(C)n2CCN1C(=O)Nc1ccc(OC)cc1OC (stereo not given)	i
O=C(NCc1cccc(Cl)c1)c1ccc2oc(-c3cccnc3)nc2c1	i
CCCN1C(=O)c2cc(C(=O)NCc3ccccc3OCC)nn2CC1(C)C(=O)NC1CCCC1 (stereo not given)	i
CC1CCC(NC(=O)C2(C)Cn3c(ccc3-c3ccccc3)C(=O)N2Cc2cccc(F)c2)CC1 (stereo not given)	i
Cc1ccc(CNC(=O)C2(C)Cn3cnc(C(=O)NCCc4ccc(Cl)cc4)c3C(=O)N2C2CC2)cc1 (stereo not given)	i
CNc1nc(Nc2ccc(C(=O)N3CCOCC3)cc2OC)ncc1Cl	i
CN(C)CCNC(=O)c1cc2n(n1)CC(C)(C(=O)NCc1ccccc1)N(C)C2=O (stereo not given)	i
OCCN1CCN(CCCN2c3ccccc3Sc3ccc(Cl)cc32)CC1	i
O=C(O)C1=CC(=C(c2ccc(O)c(C(=O)O)c2)c2ccc(O)c(C(=O)O)c2)C=CC1=O	+
CCOC(=O)c1cc2n(n1)CC(C)(C(=O)NCCOC)N(c1cc(C)cc(C)c1)C2=O (stereo not given)	i
Cc1ccc(C)c(N2CCN(S(=O)(=O)c3cc4c(cc3Cl)n(C)c(=O)n4C)CC2)c1	i
CC1(C)CC[C@]2(C(=O)O[C@@H]3O[C@H](CO)[C@@H](O)[C@H](O)[C@H]3O)CC[C@]3(C)C(=CCC4[C@@]5(C)CC[C@H](O[C@H]6O[C@H](CO)[C@@H](O)[C@H](O[C@@H]7O[C@H](CO)[C@@H](O)[C@H](O)[C@H]7O)[C@H]6O)C(C)(C)C5CC[C@]43C)[C@@H]2C1 (stereo not given in full)	i
CC[n+]1c(/C=C/C=C2/N(C)c3ccccc3C2(C)C)sc2ccccc21	+
CCc1cccc(NS(=O)(=O)c2ccc3[nH]c(=O)[nH]c3c2)c1	i
C=CCn1c(=O)c2ccc(C(=O)NCC(C)C)cc2n2c(=O)n(CC(=O)Nc3cccc(C)c3)nc12	i
CC(C)OCCCn1c(=O)c2ccccc2n2c(=O)n(Cc3ccc(F)cc3)nc12	i
SMILES	Methyltransferases
COc1ccc(-c2cc3n(n2)CC(C)(C(=O)NCc2ccccc2)N(c2ccc(Cl)cc2)C3=O)cc1 (stereo not given)	i
CCOC(=O)c1cc2n(n1)CC(C)(C(=O)NCc1ccccc1)N(CCc1ccccc1)C2=O (stereo not given)	i
Cc1ccccc1CN1CC(=O)N(Cc2ccc(Cl)cc2)c2ccccc2S1(=O)=O	i
C[C@]12C[C@@H](O)[C@@H]3C[C@@]1(O[C@@H]1O[C@H](CO)[C@@H](O)[C@H](O)[C@H]1O)[C@]3(COC(=O)c1ccccc1)C(=O)O2	+
COc1c(Nc2ncc(Cl)c(N[C@H]3[C@@H](C(N)=O)[C@@H]4C=C[C@H]3C4)n2)ccc2c1CC[C@@H](N1CCOCC1)CC2	i
O=C1CN(Cc2ccc(F)cc2Cl)S(=O)(=O)c2ccccc2N1Cc1cccc(F)c1	i
COc1ccccc1CNC(=O)CCCc1nnc2n3nc(-c4ccccc4)nc3c3ccccc3n12	i
O=C(O)Cc1ccc2oc(-c3ccc(NC(=O)/C=C/c4ccc(Br)cc4)c(F)c3)nc2c1	i
COc1ccc2cc3n(c2c1)CC(C)(C(=O)NC1CCCC1)N(Cc1ccccc1OC)C3=O (stereo not given)	i
Cc1cc(C(C#N)c2ccc(Cl)cc2)c(Cl)cc1NC(=O)c1cc(I)cc(I)c1O (stereo not given)	+
Cc1ccc(S(=O)(=O)c2nnn3c2nc(N2CCC(N4CCCCC4)CC2)c2ccccc23)cc1C	+
CC1(C(=O)NC2CCCCC2)Cn2c(ccc2-c2ccco2)C(=O)N1CCCN1CCCCC1 (stereo not given)	i
CC(C)N(C(=O)Cn1c(=O)oc2cc(S(=O)(=O)N3CCCCC3)ccc21)C1CCCCC1	i
Cc1ccc(-c2coc(-c3ccc(NS(=O)(=O)c4ccc5c(c4)n(C)c(=O)n5C)cc3)n2)c(C)c1	i
Cc1ccc(CCNC(=O)Cn2ccc3cc(S(=O)(=O)N4CCC(C)CC4)ccc32)cc1	i
COC(=O)C1=COC(OC2OC(CO)C(O)C(O)C2O)C2C1CC(OC(=O)C(O)CC(=O)O)C2C (stereo not given)	+
COc1ccccc1N1CCN(CCCCN2C(=O)c3ccccc3C2=O)CC1	i
Fc1ccc2c(c1)C1C=CCC1C(c1ccc(Cl)cc1)N2 (stereo not given)	i
Cc1cccc(N2CCN(C(=O)CCc3nnc4n(Cc5ccccc5)c(=O)c5ccccc5n34)CC2C)c1 (stereo not given)	i
COc1ccc(CN2CCCC3(CC(c4cccc(C(F)(F)F)c4)=NO3)C2)cc1 (stereo not given)	i
CN(CCCN1C(=O)c2ccc(-c3ccco3)n2CC1(C)C(=O)NC1CCCC1)C1CCCCC1 (stereo not given)	i
O=c1[nH]c2ccc(S(=O)(=O)Nc3ccc(F)c(F)c3)cc2[nH]1	i
CSc1ccc(CN2C(=O)c3cc4ccccc4n3CC2(C)C(=O)NCc2ccccc2)cc1 (stereo not given)	i
Cc1ccccc1NC(=O)CSc1nnc2n(Cc3ccccc3)c(=O)c3ccccc3n12	i
O=C1OCCC1CCC(=O)N1CCc2c(nc(-c3ccccc3)[nH]c2=O)C1 (stereo not given)	i
SMILES	Methyltransferases
Cn1c(=O)c2ccc(C(=O)NC3CCCC3)cc2n2c(SCC(=O)Nc3cccc(Cl)c3)nnc12	i
Cc1ccc(Cn2c(=O)c3ccccc3n3c(CCC(=O)N4CCC(Cc5ccccc5)CC4)nnc23)cc1	i
CCOc1ccc(C(=O)Cn2nc3n(CC(C)C)c(=O)c4ccc(C(=O)NCC(C)C)cc4n3c2=O)cc1	i
CC1=CC(=O)CC(C)(CO)C1(O)/C=C/C(C)O[C@@H]1O[C@H](CO)[C@@H](O)[C@H](O)[C@H]1O (stereo not given in full)	i
CCCn1c(=O)c2cc(Cl)ccc2n2c(SCC(=O)NC(C)C)nnc12	i
Cc1cccc(N2CCN(C(=O)c3ccc4c(=O)[nH]c5c(C(=O)NC6CCCC6)sc(=S)n5c4c3)CC2)c1C	i
CCNc1ncnc2sc3c(c12)CCN(Cc1ccncc1)C3	i
COc1cccc(CNC(=O)Cn2ccc3cc(S(=O)(=O)N4CCCCC4)ccc32)c1OC	i
CN(CCCN1C(=O)c2cc3occc3n2CC1(C)C(=O)NC1CCCCCC1)Cc1ccccc1 (stereo not given)	i
CCOc1ccc(C2c3cccn3-c3sc4c(c3CN2C(=O)Nc2ccc(F)cc2F)CCCC4)cc1 (stereo not given)	i
O=C(NCc1ccccc1Cn1cccn1)c1ccc2cccc(F)c2n1	i
O=C(Cn1nc2n(Cc3ccc(F)cc3)c(=O)c3ccccc3n2c1=O)Nc1ccccc1F	i
